Active and inactive are the calls of the source. The calls were made as follows: active = hit-call score of the fitted dose curve at least 0.9, where 1 is the maximum; inactive = score below 0.9.

Read-out in assay [1]: Thrombomodulin, THBD (gene 7056)
Put plainly: BSK_CASM3C_Thrombomodulin: BioMAP Diversity Plus: CASM3C Assay for Thrombomodulin Biomarker Activity (AID 2283051).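 Also: thrombomodulin protein level measured by ELISA 24 h after dosing.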 The settings on record: primary human coronary artery smooth muscle cells; actives raise or lower the signal.

Read-out in assay [2]: Tissue Factor, F3 (gene 2152)
The assay can be described thus: BSK_CASM3C_TissueFactor: BioMAP Diversity Plus: CASM3C Assay for Tissue Factor Biomarker Activity (AID 2283052).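 Also: cell surface tissue factor protein level read by ELISA.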 The settings on record: primary human coronary artery smooth muscle cells; actives raise or lower the signal.

Read-out in assay [3]: Interferon-gamma inducible Protein 10 (IP10), CXCL10 (gene 3627)
Put plainly: BSK_hDFCGF_IP10: BioMAP Diversity Plus: hDFCGF Assay for Interferon-gamma inducible Protein 10 (IP10) Biomarker Activity (AID 2283053). The settings on record: primary human foreskin fibroblasts; actives raise or lower the signal. The method, boiled down: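 ELISA read-out of IP-10 (CXCL10) from primary human skin fibroblasts, 24 h after compound addition. Gain or loss of signal versus DMSO baseline, bidirectional curve fitting.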

Read-out in assay [4]: Urokinase-type plasminogen activator receptor (uPAR), PLAUR (gene 5329)
Put plainly: BSK_CASM3C_uPAR: BioMAP Diversity Plus: CASM3C Assay for Urokinase-type plasminogen activator receptor (uPAR) Biomarker Activity (AID 2283054).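 Also: cell-surface uPAR protein level quantified by ELISA.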 The settings on record: primary human coronary artery smooth muscle cells; actives raise or lower the signal.

Read-out in assay [5]: Vascular cell adhesion molecule 1 (VCAM1), VCAM1 (gene 7412)
Put plainly: BSK_CASM3C_VCAM1: BioMAP Diversity Plus: CASM3C Assay for Vascular cell adhesion molecule 1 (VCAM1) Biomarker Activity (AID 2283055).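 Also: VCAM-1 protein level quantified by ELISA on the cells.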 The settings on record: primary human coronary artery smooth muscle cells; actives raise or lower the signal.

Read-out in assay [6]: Collagen III, COL3A1 (gene 1281)
Put plainly: BSK_hDFCGF_CollagenIII: BioMAP Diversity Plus: hDFCGF Assay for Collagen III Biomarker Activity (AID 2283056). As to conditions: primary human foreskin fibroblasts; actives raise or lower the signal. The method, boiled down: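 Human foreskin primary fibroblasts were exposed to test chemicals for 24 h, after which collagen III was quantified by ELISA. Activity was fitted bidirectionally against DMSO as negative control and baseline.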

Read-out in assay [7]: Epidermal growth factor receptor (EGFR), EGFR (gene 1956)
The assay can be described thus: BSK_hDFCGF_EGFR: BioMAP Diversity Plus: hDFCGF Assay for Epidermal growth factor receptor (EGFR) Biomarker Activity (AID 2283057). As to conditions: primary human foreskin fibroblasts; actives raise or lower the signal. In outline: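 ELISA readout of EGFR on human dermal fibroblasts (primary foreskin cells), 24 h post-dosing; bidirectional curve fit vs DMSO baseline, gain or loss of signal scored.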

Read-out in assay [8]: Interleukin-8 (IL8), CXCL8 (gene 3576)
The assay can be described thus: BSK_hDFCGF_IL8: BioMAP Diversity Plus: hDFCGF Assay for Interleukin-8 (IL8) Biomarker Activity (AID 2283058). As to conditions: primary human foreskin fibroblasts; actives raise or lower the signal. The method, boiled down:
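hDFCGF human dermal fibroblasts; 24 h chemical exposure; IL-8 by ELISA; bidirectional curve fit vs DMSO baseline; gain or loss of signal scored.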

The nature of assay [9]: BSK_hDFCGF_Proliferation: Cell Proliferation Assessment in the BioMAP Diversity Plus: hDFCGF Assay (AID 2283059).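 Also: curves fitted for both rise and fall of signal versus DMSO baseline.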 The settings on record: primary human foreskin fibroblasts. The method, boiled down: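 Sub-confluent human foreskin fibroblast cultures receive test chemical […]. Relative cell number is quantified by sulforhodamine B staining (0.1%, after 10% TCA fixation) at 560 nm, with bidirectional fitting referenced to DMSO.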

Read-out in assay [10]: Macrophage colony-stimulating factor (MCSF), CSF1 (gene 1435)
The assay can be described thus: BSK_hDFCGF_MCSF: BioMAP Diversity Plus: hDFCGF Assay for Macrophage colony-stimulating factor (MCSF) Biomarker Activity (AID 2283060). The settings on record: primary human foreskin fibroblasts; actives raise or lower the signal. The method, boiled down: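 Human foreskin primary fibroblasts were treated with test chemical for 24 h, and M-CSF was then measured by ELISA. Data were fitted bidirectionally against DMSO as the negative control and activity baseline.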

The nature of assay [11]: BSK_hDFCGF_SRB: Viability Assessment in the BioMAP Diversity Plus: hDFCGF Assay (AID 2283061).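 Also: cells exposed to compound for 24 h before the read.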 The settings on record: primary human foreskin fibroblasts. The method, boiled down:
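Human foreskin primary fibroblasts were treated with compound and assessed 24 h after dosing. Total protein was measured by sulforhodamine B staining (0.1% SRB after 10% TCA fixation, 560 nm read) as a cytotoxicity marker, with bidirectional fitting against DMSO baseline.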

Read-out in assay [12]: TIMP metallopeptidase inhibitor 1 (TIMP1), TIMP1 (gene 7076)
The assay can be described thus: BSK_hDFCGF_TIMP1: BioMAP Diversity Plus: hDFCGF Assay for TIMP metallopeptidase inhibitor 1 (TIMP1) Biomarker Activity (AID 2283062). As to conditions: primary human foreskin fibroblasts; actives raise or lower the signal. The method, boiled down:
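Primary human foreskin fibroblasts in the hDFCGF system were dosed with compound for 24 h, then TIMP-1 was measured by ELISA. Activity was fitted bidirectionally relative to DMSO control; parallel SRB staining assessed cytotoxicity.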

Read-out in assay [13]: Monokine induced gamma interferon (MIG), CXCL9 (gene 4283)
The assay can be described thus: BSK_hDFCGF_MIG: BioMAP Diversity Plus: hDFCGF Assay for Monokine induced gamma interferon (MIG) Biomarker Activity (AID 2283063). The settings on record: primary human foreskin fibroblasts; actives raise or lower the signal. The method, boiled down:
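ELISA read-out of MIG from primary human dermal fibroblasts 24 h post-dosing. Gain or loss of signal fitted bidirectionally, DMSO as baseline.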

Read-out in assay [14]: Vascular cell adhesion molecule 1 (VCAM1), VCAM1 (gene 7412)
Put plainly: BSK_hDFCGF_VCAM1: BioMAP Diversity Plus: hDFCGF Assay for Vascular cell adhesion molecule 1 (VCAM1) Biomarker Activity (AID 2283065).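 As to AC50: VCAM-1 protein level quantified by ELISA after 24 h chemical exposure.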 As to conditions: primary human foreskin fibroblasts; actives raise or lower the signal. The method, boiled down:
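Primary human foreskin fibroblasts (hDFCGF system) were dosed with chemical and VCAM-1 was measured by ELISA 24 h later. Bidirectional curve fitting used DMSO as negative control and activity baseline.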

Read-out in assay [15]: Plasminogen activator inhibitor-1 (PAI1), SERPINE1 (gene 5054)
The assay can be described thus: BSK_hDFCGF_PAI1: BioMAP Diversity Plus: hDFCGF Assay for Plasminogen activator inhibitor-1 (PAI1) Biomarker Activity (AID 2283066). The settings on record: primary human foreskin fibroblasts; actives raise or lower the signal. In outline: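 ELISA readout of PAI-1 from primary human skin fibroblast cultures, 24 h after compound addition. Gain or loss of signal was fitted bidirectionally against DMSO baseline.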

Read-out in assay [16]: Intercellular Adhesion Molecule 1 (ICAM1), ICAM1 (gene 3383)
The assay can be described thus: BSK_KF3CT_ICAM1: BioMAP Diversity Plus: KF3CT Assay for Intercellular Adhesion Molecule 1 (ICAM1) Biomarker Activity (AID 2283067). As to conditions: primary human keratinocytes with fibroblasts; actives raise or lower the signal. In outline: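 Human keratinocyte plus foreskin fibroblast primary co-culture was exposed to chemical for 24 h. ICAM-1 was then quantified by ELISA, and the data were fit bidirectionally against DMSO as the negative control and baseline.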

Read-out in assay [17]: Interferon-gamma inducible Protein 10 (IP10), CXCL10 (gene 3627)
The assay can be described thus: BSK_KF3CT_IP10: BioMAP Diversity Plus: KF3CT Assay for Interferon-gamma inducible Protein 10 (IP10) Biomarker Activity (AID 2283068). The settings on record: primary human keratinocytes with fibroblasts; actives raise or lower the signal. The method, boiled down: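 ELISA read-out of IP-10 after 24 h chemical dosing of human skin primary co-culture (keratinocytes, foreskin fibroblasts). Gain or loss of signal relative to DMSO, bidirectional curve fit.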

Assay [18] in a line: BSK_KF3CT_SRB: Viability Assessment in the BioMAP Diversity Plus: KF3CT Assay (AID 2283069). As to conditions: primary human keratinocytes with fibroblasts. The method, boiled down: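 Cytotoxicity was gauged by SRB staining (0.1% SRB, 10% TCA fixation, 560 nm) of parallel cultures at 24 h. The cells were primary human skin keratinocytes co-cultured with fibroblasts, and activity was fitted in both directions against DMSO.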

Read-out in assay [19]: Interleukin-1 alpha (IL1a), IL1A (gene 3552)
Put plainly: BSK_KF3CT_IL1a: BioMAP Diversity Plus: KF3CT Assay for Interleukin-1 alpha (IL1a) Biomarker Activity (AID 2283070). As to conditions: primary human keratinocytes with fibroblasts; actives raise or lower the signal. The method, boiled down: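 IL-1a was detected by ELISA 24 h after chemical treatment of a co-culture of human skin keratinocytes and foreskin fibroblasts. Gain or loss of signal was fitted against the DMSO baseline.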

Read-out in assay [20]: Matrix Metallopeptidase 1 (MMP1), MMP1 (gene 4312)
The assay can be described thus: BSK_hDFCGF_MMP1: BioMAP Diversity Plus: hDFCGF Assay for Matrix Metallopeptidase 1 (MMP1) Biomarker Activity (AID 2283064). The settings on record: primary human foreskin fibroblasts; actives raise or lower the signal. The method, boiled down: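 MMP1 levels quantified by ELISA 24 h after dosing human dermal fibroblast cultures, with parallel SRB total-protein staining for overt cytotoxicity. Data fitted in both directions against DMSO baseline.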

Consider `CNC(=O)ON=C(C)SC`, for which the outcome in assay [1], in assay [2], in [3], in [4], in [5] and in assay [6] was inactive. Also, the result in assay [7], in assay [8], in [9], in assay [10], in assay [11] and in [12] was inactive. In addition, the outcome in assay [13], in [14], in [15], in assay [16], in assay [17] and in assay [18] was inactive. The outcome in [19] was inactive.
Regarding `CC(COc1ccc(Oc2ccccc2)cc1)Oc1ccccn1` (stereo not drawn), the result in assay [1], in assay [2], in assay [3], in assay [4], in assay [5] and in assay [6] was inactive. The result in [7], in [8], in [10], in assay [11], in assay [13] and in assay [14] was inactive. In addition, the outcome in [15], in [16], in assay [17], in assay [18] and in [19] was inactive. In addition, in [9], the half-maximal activity concentration (AC50) – broadly, the concentration at which the activity in the assay is half-maximal – is 10.8 µM (active).
As for `CCCOc1nn(C(=O)NS(=O)(=O)c2ccccc2C(=O)OC)c(=O)n1C`, the result in [1], in assay [2], in assay [3], in [4], in [5] and in assay [6] was inactive. Further, the result in assay [7], in assay [8], in [9], in [10], in [11] and in assay [12] was inactive. For the same compound, the result in assay [13], in [14], in assay [15], in assay [16], in assay [17] and in [18] was inactive. In assay [19], the result was inactive.
For the compound `CSc1nc(NC(C)C)nc(NC(C)C)n1`, the outcome in assay [1], in [2], in assay [3], in assay [4], in [5] and in assay [6] was inactive. For the same compound, the outcome in [7], in [8], in assay [9], in [10], in assay [11] and in [13] was inactive. Besides, the result in [20], in [14], in assay [15], in assay [16], in [17] and in [18] was inactive. Also, in [19], the outcome was inactive.
In the case of `CC(C)N(C(=O)SCC(Cl)=C(Cl)Cl)C(C)C`, the AC50 in assay [1] is 20 µM (active); in [3], 34 µM (active); in assay [6], 30.5 µM (active); in assay [7] it was 28.4 µM (active); in [8], 33.6 µM (active); in assay [9], 36.6 µM (active). In addition, the half-maximal activity concentration (AC50) in assay [10] was 32 µM (active); in [11] it was 33.8 µM (active); in [12], 34.4 µM (active); in [13] it was 33.8 µM (active); in [14] it was 34.8 µM (active); in [15], 34.4 µM (active). For the same compound, the half-maximal activity concentration (AC50) was 29.8 µM (active) in assay [16], 36.3 µM (active) in assay [17], 32.5 µM (active) in assay [18] and 30.5 µM (active) in [19]. Moreover, the outcome in assay [2], in [4] and in [5] was inactive.
With `CCOP(=O)(OCC)Oc1cc(C)nc(C(C)C)n1`, the outcome in assay [1], in assay [2], in assay [3], in assay [4], in assay [5] and in [7] was inactive. The outcome in assay [8], in [11], in [13], in assay [14], in assay [16] and in assay [17] was inactive. In addition, the result in assay [18] and in [19] was inactive. The concentration at half-maximal activity (AC50) was 31.7 µM (active) in assay [6]; 25.9 µM (active) in [9]; 34.3 µM (active) in assay [10]; 14.9 µM (active) in assay [12]; 7.42 µM (active) in assay [15].

The values above are taken from PubChem BioAssay (EPA / NIEHS).
